Compound activity from PubChem.
FBW7 act: activators of human E3 ligase FBW7; AlphaScreen FBW7–phospho-cyclin E peptide binding, activator screen; normalized activity (activation), % at 26.1 µM; 0.13% of 650,000 active; in the data active = normalized activity above about 1.9%;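 also: purified mutant Fbw7 with reduced substrate affinity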
Target sequence (Q969H0 whole entry, looked up): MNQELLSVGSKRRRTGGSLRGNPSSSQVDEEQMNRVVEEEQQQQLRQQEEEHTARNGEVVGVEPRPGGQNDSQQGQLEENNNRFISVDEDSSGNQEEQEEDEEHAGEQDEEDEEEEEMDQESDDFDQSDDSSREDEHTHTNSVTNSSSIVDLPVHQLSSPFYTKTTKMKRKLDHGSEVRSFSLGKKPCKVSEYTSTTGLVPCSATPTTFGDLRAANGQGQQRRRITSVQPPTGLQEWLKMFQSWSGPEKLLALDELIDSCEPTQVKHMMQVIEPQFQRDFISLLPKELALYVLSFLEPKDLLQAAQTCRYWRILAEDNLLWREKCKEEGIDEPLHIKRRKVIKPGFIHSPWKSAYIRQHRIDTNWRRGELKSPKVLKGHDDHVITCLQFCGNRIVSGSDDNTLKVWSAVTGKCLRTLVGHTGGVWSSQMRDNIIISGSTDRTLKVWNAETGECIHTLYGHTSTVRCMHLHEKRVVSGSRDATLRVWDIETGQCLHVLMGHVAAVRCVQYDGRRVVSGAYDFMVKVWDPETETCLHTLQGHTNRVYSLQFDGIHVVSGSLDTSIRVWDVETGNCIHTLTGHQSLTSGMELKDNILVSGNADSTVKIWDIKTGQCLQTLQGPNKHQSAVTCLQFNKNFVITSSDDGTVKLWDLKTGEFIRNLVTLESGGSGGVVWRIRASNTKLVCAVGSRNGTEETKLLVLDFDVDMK
TEAD-YAP inh: TEAD-YAP interaction inhibition; inhibition, % at 9.12 µM; HEK-TIYL cells, TEAD-Gal4/YAP UAS-luciferase luminescence; AID 1259422; 1.4% of 640,000 active; in the data active = inhibition above about 32%
MITF primary: blocks human microphthalmia-associated transcription factor. O75030. AlphaScreen MITF homodimerization, bead proximity signal. inhibition, % at 2.6 µM. 0.91% of 650,000 active; in the data active = inhibition above about 50%
GPR151 ag: activators of human GPR151; Q8TDV0; PathHunter beta-arrestin GPR151 cells, luminescence; activation, % at 11.2 µM; 1% of 650,000 active; AID 1508602; in the data active = activation above about 4.9%
A number is an active result; 0 = inactive; - = no result given. Only some compounds are listed: those with a hit (about 3.4% of all), similar ones and a draw of the others.

SMILES	FBW7 act	TEAD-YAP inh	MITF primary	GPR151 ag
COc1ccc(C(=O)NC(=S)N2CCN(c3ccc([N+](=O)[O-])cc3)CC2)cc1	0	0	0	0
COc1ccc(C(/C=C2\N(C)c3ccccc3C2(C)C)C[N+](=O)[O-])cc1 (stereo unspecified)	0	0	0	0
Oc1ccc(CCNc2nc(Nc3cnccn3)nc3c2ncn3-c2ccsc2)cc1	0	66	0	0
Cc1nc2cc(NC(=O)c3ccc(S(=O)(=O)N(C)C4CCCCC4)cc3)ccc2s1	0	38	0	0
CCOC(=O)C1=C(N)N(c2ccc(OC)cc2)C2=C(C(=O)CC(C)(C)C2)C1c1ccc(Br)cc1 (stereo unspecified)	0	0	0	0
CN(C)S(=O)(=O)c1cccc(NC(=S)Nc2ccccc2C#N)c1	0	87	0	0
COc1ccc(OC)c(NC2=C(Cl)C(=O)c3ccccc3C2=O)c1	0	0	62	0
CC/C=C\C/C=C\C/C=C\C=C\C(O)C/C=C\CCCC(=O)O (stereo unspecified)	-	-	0	0
COC(=O)c1c(N)sc(C(=O)NCCc2ccccc2)c1C	0	73	0	0
COc1cc(CN2CCCCCC2)c([N+](=O)[O-])cc1OC	0	0	0	0
COc1ccc(CCNc2nc(-c3c(C)noc3C)ncc2C)cc1	0	40.9	0	0
CC(=O)N1CCc2ccc(NS(=O)(=O)c3ccc(C(C)(C)C)cc3)cc21	0	32.4	0	0
Cc1ccc(OCCCCCNCCO)cc1	0	0	0	0
O=C(NC1CCCCC1)C1CCCN1C(=O)Oc1ccccc1 (stereo unspecified)	0	0	0	0
COc1ccc(-c2noc(CNC(=O)COc3ccc(Br)cc3)n2)cc1	0	0	0	0
COc1cccc(CN2CCCCC2)c1	0	0	0	0
Cn1cc(-c2ccc3cnc(Nc4ccc(-n5cnc(-c6ccc(=O)[nH]c6)n5)cc4)nc3c2)cn1	0	40	0	0
OC[C@@H]1CCCN1c1ccnc2c(-c3ccc(Cl)cc3)cnn12	0	85	0	0
COC(=O)CC12CC3CC(CC(C3)C1)C2	0	0	0	0
OCCOCCN1CCN(Cc2cccc3ccccc23)CC1	0	0	0	0
CCOc1cc(C(=O)Nc2sccc2C(=O)N2CCOCC2)cc(OCC)c1OCC	0	0	0	0
O=C(Nc1ccccc1C(=O)N/N=C/c1ccncc1)c1ccccc1	0	41	0	0
Cc1ccc(CC(=O)N2CC(=O)Nc3ccccc32)c(C)c1	0	34	0	0
O=C(CSc1nnc2ncccn12)N1CCN(C(=O)c2ccco2)CC1	0	0	0	0
O=[N+]([O-])c1ccccc1CN1CCN(c2ncccn2)CC1	0	0	0	0
SMILES	FBW7 act	TEAD-YAP inh	MITF primary	GPR151 ag
Cn1c(=O)c2ncn(CC(=O)N/N=C/c3cc(Br)ccc3O)c2n(C)c1=O	0	0	63	0
COc1ccc(-c2cc3nccc(C4CCNCC4)n3n2)cc1	0	33	0	0
CCCCC(=O)NC(c1ccccc1)c1ccc2cccnc2c1O (stereo unspecified)	0	0	0	0
O=C(O)CCSc1nnc(-c2ccccn2)o1	0	0	0	0
CCOc1ccc(NC(=O)C(=O)NCN(C(=O)CCl)c2ccccc2)cc1	0	46.5	0	0
CCCCC(=O)NC(c1ccc(N(C)C)cc1)c1ccc2cccnc2c1O (stereo unspecified)	0	75	0	0
CCN(CC)c1nc(Nc2ccc3c(c2)OCO3)nc(Nc2ccncn2)n1	4.0	0	0	0
CN1/C(=C/C(=O)c2ccco2)C(C)(C)c2ccccc21	0	35	0	0
COC(=O)C1CC(=O)N(C)C12CCN(Cc1cn[nH]c1-c1ccc(OC)cc1)CC2 (stereo unspecified)	0	0	0	0
COCCN(Cc1cccc(OC)c1)C(=O)c1nc2ccc(-c3cn[nH]c3)cc2s1	0	0	0	0
CN(c1ncccc1CNc1nc(Nc2ccc3c(c2)CC(=O)N3)ncc1C(F)(F)F)S(C)(=O)=O	0	77	0	0
Cc1ccc(S(=O)(=O)Nc2nc3ccccc3nc2Nc2cc(C)ccc2C)cc1	0	0	0	0
CCCCNC1CCN(c2cccc(NC(=O)c3ccccc3OC)c2)CC1	0	41	0	0
COC(=O)c1ccc2c(=O)n(CC3CCCO3)c(SCC(=O)Nc3ccc(C)c(Cl)c3)nc2c1 (stereo unspecified)	3.5	0	0	0
Cc1cnc(NC(=O)CN2CCN(c3ccccn3)CC2)s1	0	65	0	0
CCOc1ccccc1C(=O)Nc1ccsc1C(=O)OC	0	55	0	0
O=C(NCCCO)c1ccc2nc(-c3ccco3)c(-c3ccco3)nc2c1	0	0	83	0
COc1ccc(CNC(=O)C2CC(=O)N(c3ccc(F)cc3)C2)cc1 (stereo unspecified)	0	0	0	0
CCN=c1scc(-c2ccc(F)cc2)n1/N=C/c1ccccn1	0	0	0	0
Cc1nnc2c3ccccc3ncn2c1=O	0	0	0	0
CCCCc1ccc(C(=O)Nc2nnc(SCC)s2)cc1	0	0	0	0
N=C1C(c2nc3ccccc3s2)=C(O)CN1/N=C/c1ccc(O)c(O)c1O	0	0	56	0
N#Cc1cc(-c2ccnc(Nc3ccc(-n4cnc(N5CCOCC5)n4)cc3)n2)cc(N2CCCC(O)C2)c1 (stereo unspecified)	0	0	0	0
CN(C)c1ccc(N=Cc2c[nH]c3ccccc23)cc1	0	68.3	0	0
Cc1ccc(-c2cccc3cnc(Nc4ccc(C(=O)N5CCOCC5)cc4)nc23)cn1	0	49.4	0	0
SMILES	FBW7 act	TEAD-YAP inh	MITF primary	GPR151 ag
COc1ccc(-c2csc3ncnc(Cl)c23)cc1OC	0	33.9	0	0
COc1ccc(/C(C)=N\NC(=O)c2ccccc2O)c(OC)c1	0	85.2	0	0
COc1cc(-c2cnc3ccc(NCCCO)nn23)ccc1O	0	74.6	0	0
Cc1ccc(CCNC(=O)CN2CCN(Cc3ccc(C)cc3)C2=O)cc1	0	0	0	0
O=C(NNC(=O)c1cc2cc([N+](=O)[O-])ccc2oc1=O)c1ccncc1	0	0	0	0
Cc1oc2cc(OCC(=O)O)ccc2c(=O)c1-c1ccc(Br)cc1	0	0	0	0
COc1cccc(C(=O)Nc2ccc(OC(C)C)cc2)c1	0	75	0	0
CCCOc1ccccc1OCCCCN1CCN(C)CC1	0	0	0	0
O=c1oc2ccccc2cc1-c1cn2ccccc2n1	0	75	0	0
c1ccc(Nc2nccn3c(-c4ccco4)cnc23)cc1	0	44	0	0
CCn1c(-c2ccc(Cl)cc2)csc1=Nc1ccc(NC(C)=O)cc1	0	80	0	0
COc1cccc(C2=CC(c3cc(Br)ccc3F)n3ncnc3N2)c1 (stereo unspecified)	0	47	0	0
CCOC(=O)c1c(NC(=O)/C=C/C(=O)O)sc(C)c1-c1ccc(Cl)cc1	0	41	0	0
OC(COCc1ccccc1F)CN1CCN(c2ccccc2)CC1 (stereo unspecified)	0	0	0	0
Fc1cccc(-c2nn3c(C4COc5ccccc5O4)nnc3s2)c1 (stereo unspecified)	0	0	0	0
CC(C)[C@@H](CO)Nc1ccc2ncc(-c3cccc(O)c3)n2n1	0	39	0	0
COc1cccc2sc(Nc3nc(-c4cccnc4)cs3)nc12	0	39.4	0	0
